Most compounds without a hit are left out; they make up all but 6.2% or so of the library.
LASV entry inh: inhibitors of Lassa virus binding or cell entry | Lassa virus pseudotype entry inhibition, cell reporter | 300,000 compounds, 1.2% hits | Potency, µM (highest dose often 37.9 µM), actives largely listed as inhibitors | AID 540256; calls by dose curve; tested in HEK293 cells; further: nearly all actives have a fitted effect of over 50% in size
FMDV antiviral: antivirals against foot and mouth disease virus | FMDV antiviral cell-based qHTS | Potency, µM (doses to about 57.9 µM), usual class: inhibitors | 410,000 compounds, 1.2% hits | AID 1159524; calls by dose curve; tested in HEK293T cells; further: read-out not given here; nearly all actives have a fitted effect of over 45% in size
HCMV inh: blocks human cytomegalovirus replication; HFF cells, HCMV-luciferase reporter, 72 h; stronger effect = lower value; activity change, negative = inhibition, % at 57.5 µM; 410,000 compounds, 4.5% hits; AID 1259415; in the data active means activity change below about -60%; inconclusive means no clear call, values can overlap the other calls; inactive means above about -39%
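Two compound doses tested in HFFs infected with HCMV-luciferase, MOI 1 PFU/cell, 72 h at 37C. Lysate luminescence read with OneGlo; data normalized against buffer-only and 10uM Salinomycin inhibitor controls.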
Marburg entry inh: Marburg virus entry inhibition | Marburg virus pseudotyped entry inhibition, cell reporter | Potency, µM (highest dose often 37.8 µM), usual class: inhibitors | 300,000 compounds, 1.8% hits | AID 540276; calls by dose curve; tested in HEK293 cells
Hits are given with their value; - = inactive; ? = inconclusive; . = not tested or not shown; + = active, no number.

SMILES	LASV entry inh	FMDV antiviral	HCMV inh	Marburg entry inh
CN(Cc1ccc2c(c1)OCCO2)C(=O)CSc1ncnc2sccc12	-	40µM	-	-
CCOc1cc(NC(=O)c2cccs2)c(OCC)cc1NC(=O)c1ccco1	-	-	-	-
CCOc1cc(/C=C2\CN(C)C/C(=C\c3ccc(O)c(OCC)c3)C2=O)ccc1O	?	18µM	-100	?
CNC[C@@H](Cc1ccccc1)NC[C@@H](CC1CCCCC1)NCCCc1ccccc1	.	?	-101	.
Cc1nn(-c2ccccc2)c(C)c1/C=N/N1CCN(Cc2ccccc2)CC1	-	.	.	-
CSc1ccc(-c2nc3ncccn3c2Nc2ccc(C)c(C)c2)cc1	-	-	-	?
CNS(=O)(=O)c1cn(CC(=O)Nc2cccc(C(F)(F)F)c2)cc1S(=O)(=O)NC	-	-	+	.
CC1(C)CC2CC(C)(CN2c2ncnc3ccccc23)C1 (stereo not given)	-	.	-63.2	?
Cc1ccc(SCc2nc(N)nc(Nc3ccccc3C)n2)c(C)c1	-	-	-61.0	-
CC(C)(C)c1ccc(S(=O)(=O)/N=C2\C=C(NS(=O)(=O)c3ccccc3)C(=O)c3ccccc32)cc1	?	-	-	-
Cc1cc2nc(-c3cccc(Br)c3)c(CC(C)(C)C)n2c(C)c1Br	.	-	-	.
CC(C)CCn1c(N2CCCC2)nc2c1c(=O)n(C)c(=O)n2C	.	-	-	.
Cc1[nH]nc2c1C(c1ccccn1)N(c1ccc(Br)cc1)C2=O (stereo not given)	-	-	-66.1	-
C=COC[C@H]1CN2[C@H](c3ccc(Br)cc3)[C@H](C)CC[C@H]2C(=O)O1	.	.	.	-
COc1cc(/C=C2/NC(=O)N(Cc3ccccc3F)C2=O)cc(OC)c1O	?	-	-	-
CCc1cc(SC#N)cc(CC)c1NC(=O)CCl	?	25µM	-74	-
N#Cc1ccc(-c2csc(NC(=O)c3cc(-c4cccs4)nc4ccccc34)n2)cc1	.	-	-	.
Fc1ccc(N/N=C(/c2ccccc2)c2ccccn2)cc1	-	-	-60.8	-
O=C(O)c1ccc(N=Cc2c(O)[nH]c(=O)[nH]c2=O)cc1	-	-	-76	-
Cc1cccc(C(=O)n2nc(-c3cccnc3)nc2NCc2ccccc2)c1	-	-	-	-
CN(C)C(=O)OC1=C(c2ccccc2)Sc2ccccc2-n2cccc21	.	-	.	.
COc1ccc(O)c(/C=N/n2c(-c3ccco3)csc2=Nc2cccnc2)c1	?	?	-	-
CC1CCN(S(=O)(=O)c2ccc3c(c2)oc(=O)n3CC(=O)NCc2ccc(F)cc2)CC1	-	-	-97	?
CCCCn1c(N)c(N(CC(C)C)C(=O)C2CC(=O)N(c3ccc(C)cc3)C2)c(=O)[nH]c1=O (stereo not given)	-	-	-88.7	-
Cc1c(C(=O)OCc2nc3scc(-c4ccccc4)c3c(=O)[nH]2)cccc1[N+](=O)[O-]	-	14µM	?	?
SMILES	LASV entry inh	FMDV antiviral	HCMV inh	Marburg entry inh
Cc1cc(C)n(-c2cccc(C(=O)NCC3Cc4cccc(-c5ccccn5)c4O3)c2)n1 (stereo not given)	.	-	.	.
NNC(=O)c1ccc(OCC2CC(c3ccc(Cl)cc3)=NO2)cc1 (stereo not given)	?	-	-95	?
CCC(=O)N1CCc2cc(Br)cc(S(=O)(=O)N3CCCC(C(=O)Nc4cccc(F)c4)C3)c21 (stereo not given)	-	-	-	-
O=C(Nc1ccc(NC(=O)c2ccc3c(c2)OCCO3)cc1)c1ccccc1	?	-	?	?
COc1ccc(CN2CCCC(n3cc(C(=O)N4CCCCC4)nn3)C2)c(OC)c1 (stereo not given)	.	-	.	.
COc1ccc(CCNC(=O)Cn2c(=O)cc(C(F)(F)F)c3c(C)nn(C)c32)cc1OC	-	-	-	.
Cc1cc(C)c(NC(=O)Cn2c(=O)oc3cc(S(=O)(=O)N4CCCCCC4)ccc32)c(C)c1	-	-	-70	-
O=C1NCCOC(=O)[C@@H](Cc2ccc(F)cc2)CC/C=C/C[C@@H]1CC(=O)N(CCO)Cc1ccccc1	.	-	-63.2	.
NC(=S)N/N=C\c1ccccc1OCc1ccccc1	-	-	-	?
O=C(NCc1cccc(Cl)c1)C1CCCN(c2nn3cc(-c4ccc(F)cc4)nc3s2)C1 (stereo not given)	-	11µM	+	.
O=C(Cn1ncc2c3ccccc3n(Cc3ccccc3F)c2c1=O)NCc1ccccc1Cl	-	-	-	-
CC1(C)CC2CC(C)(CN2S(=O)(=O)c2ccc(C(=O)Nc3ccc(S(=O)(=O)N4CCOCC4)cc3)cc2)C1 (stereo not given)	3.5µM	-	-90	2.8µM
CCN(CC)S(=O)(=O)c1cc(NC(=O)C2CC(=O)N(Cc3ccccc3)C2)ccc1Cl (stereo not given)	.	11.2µM	-63.0	.
CCn1ccnc1CN1CCC(n2nccc2NC(=O)c2ccccc2OC)CC1	-	10µM	-	-
CN1CCN(C(=O)c2ccc3c(c2)NC(=O)/C(=C/c2ccccc2)S3)CC1	.	-	-68.8	.
CC1=C(C(=O)N2CCOCC2)C(c2ccc(Br)cc2)NC(=S)N1c1ccccc1 (stereo not given)	-	-	-	-
CC(C(=O)NCc1ccccc1)N1Cc2ccccc2C1=O (stereo not given)	-	-	-	.
COc1cccc(CNC(=O)c2cccc(-n3c(C)nc4cccnc43)c2)c1OC	-	-	-	.
Nc1c(-c2nc(-c3ccc4c(c3)OCO4)cs2)c2ccccn2c1C(=O)c1ccccc1	-	-	-	-
CN(C)S(=O)(=O)c1cccc(NC(=O)c2ccc(S(=O)(=O)N3CCCCC3)cc2)c1	-	-	-	?
Cc1cccc(-n2ncc3c2CCCC3NC(=O)c2cccs2)c1C (stereo not given)	.	?	-75	.
CC1=C(C(N)=O)C(c2ccccc2F)n2nc(-c3ccc(Cl)cc3)nc2N1 (stereo not given)	-	-	-	-
Cc1nn(C)c2c1c(C(F)(F)F)cc(=O)n2CC(=O)N1CCCCC1	-	-	-	.
COc1ccc(-n2c(O)c(/C=C3\C=Nc4ccc(Br)cc43)c(=O)[nH]c2=O)cc1	-	16µM	-	-
Cc1ccc(-n2ncc(C(=O)NCCN3CCc4ccccc4C3)c2C2CCN(C(=O)OC(C)(C)C)CC2)cc1	?	-	+	.
SMILES	LASV entry inh	FMDV antiviral	HCMV inh	Marburg entry inh
CCOc1cc(/C=C2/NC(=O)N(Cc3ccccc3F)C2=O)ccc1O	-	-	-61	16µM
Cc1cccc(-c2nc3ccccc3c(=O)n2NC(=O)c2cccnc2Cl)c1	-	-	-69	-
COc1cc2c(cc1OC)C(c1ccc(-c3ccccc3Cl)o1)=NCC2	?	-	-	21µM
Cc1noc(/C=C/c2cccs2)c1S(=O)(=O)N1CCC(C(=O)Nc2ccc(F)c(Cl)c2)CC1	-	?	-73	-
CCN1C(=O)N(S(=O)(=O)C(F)(F)F)C(c2ccccc2)C(C(=O)OC)=C1C (stereo not given)	?	.	.	-
COc1ccc(-c2noc(CSc3nc(N)c(-c4ccccc4)c(=O)[nH]3)n2)cc1OC	-	-	-	-
CCC(C)(C)C1CCC(=NNc2nc3ccccc3[nH]2)CC1 (stereo not given)	8.2µM	-	?	?
Cc1cccc(/C=C/c2nc3ccccc3c(=O)[nH]2)c1	3.55µM	-	-	?
CCOC(=O)N1CCc2c(sc(NC(=O)c3ccc(S(=O)(=O)N4CCCC4)cc3)c2C#N)C1	.	17.8µM	-	.
